Data on 36 compounds can be found in PubChem BioAssay (NCI).

About 79,000 compounds went through this panel and 15% of them were active in at least one assay; those are over-represented in the sample as a whole. Activity calls are given as the source filed them. No stated cut-off is given here; in the data, active means growth inhibition above about 70%; inactive means the rest.

The first experiment in a line: NCI Yeast Anticancer Drug Screen. Data for the mec2-1 strain (AID 157). As to conditions: S. cerevisiae mec2-1 strain, at 1.2 µM, hits give high values. The procedure, abridged: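 Yeast mec2-1 mutant treated with compound. Readout: growth inhibition vs vehicle controls.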
`CN(C)CC(CN(C)C)C(=O)/C=C/c1ccc(Cl)cc1Cl`: the growth inhibition was -3% (inactive).
`c1ccc2c(c1)ccn2CCc1c[nH]c2ccccc12`: the growth inhibition is -24% (inactive).
For `Cc1ccccc1NC(=O)c1c(C)oc2c1C(=O)c1ccccc1C2=O`, the growth inhibition was -28% (inactive).
Take `CC(C)OC(=O)NNc1c(Cl)cc(Cl)cc1Cl`: the growth inhibition is -3% (inactive).
For `COc1ccc2nc3cccc([N+](=O)[O-])c3c(NCCNCCO)c2c1`, the growth inhibition was 17% (inactive).
Turning to `COc1ccc2c(c1)CCCC(Br)C2=O` (configuration not stated), the growth inhibition is 38% (inactive).
Still for that read-out and setting: as for `CCC(OC(C)=O)C1CC(C(C)C)CCC1C` (configuration not stated), the figure is 2% (inactive); as for `O=S(=O)(c1cccc(C(F)(F)F)c1)N1c2ccccc2-n2cccc2C1c1cccnc1` (configuration not stated), -59% (inactive); as for `c1ccc(-c2cc(C3CO3)c3ccccc3n2)cc1` (configuration not stated), -3% (inactive).
The same measure, in the same setting: as for `COc1ccc(/C=C2\SC(=S)N(/C=C3\C(=O)N(c4ccccc4)N=C3C)C2=O)cc1OC`, the figure is 3% (inactive); as for `CC1=CC(=C(c2ccc(N)c(C)c2)c2ccc(N)c(C)c2)C=CC1=N`, 1% (inactive); as for `CC1C(c2ccccc2)SC(=N)N1C` (configuration not stated), 0% (inactive).
In the case of `CC(/C=C/c1ccc([N+](=O)[O-])o1)=N/N1CC(CN2CCOCC2)OC1=O` (configuration not stated), the growth inhibition is 2% (inactive).
In the case of `C=CC(C)(C)N1C(=O)C(C(C)=O)=C(O)C1Cc1c[nH]c2ccccc12` (configuration not stated), the growth inhibition is 0% (inactive).
As for `O=C1c2cccc3cccc(c23)C(=O)N1CCNCCN1C(=O)c2cccc3cccc(c23)C1=O`, the growth inhibition was -3% (inactive).
For `Cc1ccc([N+](=O)[O-])c2c(NCCC[N+](C)(C)[O-])c3ccccc3nc12`, the growth inhibition was -15% (inactive).
As to `COC(=O)C(Cc1c[nH]c2ccccc12)N1CN(C)c2ccccc2C1=O` (configuration not stated), the growth inhibition was 5% (inactive).
Still for that read-out and setting: as for `O=C(/N=N/C(=O)Oc1ccccc1)Oc1ccccc1`, the figure is -97% (inactive); as for `COc1cc([C@@H]2c3cc4c(cc3[C@@H](NC(=O)NO)[C@H]3COC(=O)[C@H]23)OCO4)cc(OC)c1O`, -1% (inactive); as for `CC1(C)CC(=O)C(/C=N/c2nc(-c3ccc(Br)cc3)cs2)=C(O)C1`, 7% (inactive).
For the compound `CCOC(=O)/C(=C/c1cccc(Cl)c1)N(CC)CC`, the growth inhibition is 6% (inactive).
For `CC(C)OC(=O)NNc1cccc(Cl)c1`, the growth inhibition was 0% (inactive).
Regarding `CCC(=O)C1=C(O)c2cc(OC)ccc2CC1C(=O)OC` (configuration not stated), the growth inhibition is -1% (inactive).
On to `O=S(=O)(NC1CCCC(c2ccccc2)C1)c1ccccc1` (configuration not stated), for which the growth inhibition was -8% (inactive).
Take `COc1ccc2nc3cccc([N+](=O)[O-])c3c(NCCCCCC(=O)O)c2c1`: the growth inhibition is 63% (inactive).
For `CCO/C=C1\SC(=S)N(c2ccc(OCC)cc2)C1=O`, the growth inhibition was -43% (inactive).
Still for that read-out and setting: as for `COc1cc(OC)c(CSCC(NC(=O)OCC2c3ccccc3-c3ccccc32)C(=O)O)c(OC)c1` (configuration not stated), the figure is 2% (inactive); as for `COC(=O)c1ccccc1N=NNc1cccc(SC)c1`, 1% (inactive).
On to `CC1=NN(C(=O)c2ccccc2O)C(=O)/C1=C/c1ccco1`, for which the growth inhibition is -4% (inactive).
For the compound `COc1ccccc1NC(=O)c1ccc(Cl)cc1`, the growth inhibition was -5% (inactive).
Regarding `CC(C)=CCC/C(C)=C/CN1C(=O)C=CC1=O`, the growth inhibition is -3% (inactive).
For the compound `O=C1CSC(c2ccccc2)N1c1ccc(-c2ccc(-n3c(-c4ccccc4)nc4ccccc4c3=O)cc2)cc1` (configuration not stated), the growth inhibition is 0% (inactive).
Still for that read-out and setting: to `N#CC1OB(O)c2ccccc21` (configuration not stated) belongs 1% (inactive).
On to `O=C(NCCNCCNC(=O)c1cc(-c2ccccc2)nc2ccccc12)c1cc(-c2ccccc2)nc2ccccc12`, for which the growth inhibition is -3% (inactive).
`Brc1ccc(B2Nc3ccccc3N2)cc1`: the growth inhibition is 1% (inactive).
Turning to `CCOP(=O)(OCC)/C(C#N)=C/c1cccc(Oc2ccccc2)c1`, the growth inhibition is -8% (inactive).

Staying with this experiment, now noted: S. cerevisiae mec2-1 strain, at 3.7 µM, hits give high values.
On to `CN(C)CC(CN(C)C)C(=O)/C=C/c1ccc(Cl)cc1Cl`, for which the growth inhibition is -4% (inactive).
Consider `c1ccc2c(c1)ccn2CCc1c[nH]c2ccccc12`, for which the growth inhibition is -23% (inactive).
The same measure, in the same setting: to `Cc1ccccc1NC(=O)c1c(C)oc2c1C(=O)c1ccccc1C2=O` belongs -31% (inactive); to `CC(C)OC(=O)NNc1c(Cl)cc(Cl)cc1Cl`, -3% (inactive); to `COc1ccc2nc3cccc([N+](=O)[O-])c3c(NCCNCCO)c2c1`, 75% (active).
As to `COc1ccc2c(c1)CCCC(Br)C2=O` (configuration not stated), the growth inhibition is 41% (inactive).
Take `CCC(OC(C)=O)C1CC(C(C)C)CCC1C` (configuration not stated): the growth inhibition is 3% (inactive).
As for `O=S(=O)(c1cccc(C(F)(F)F)c1)N1c2ccccc2-n2cccc2C1c1cccnc1` (configuration not stated), the growth inhibition was -32% (inactive).
With `c1ccc(-c2cc(C3CO3)c3ccccc3n2)cc1` (configuration not stated), the growth inhibition is -1% (inactive).
On to `COc1ccc(/C=C2\SC(=S)N(/C=C3\C(=O)N(c4ccccc4)N=C3C)C2=O)cc1OC`, for which the growth inhibition is 4% (inactive).
As for `CC1=CC(=C(c2ccc(N)c(C)c2)c2ccc(N)c(C)c2)C=CC1=N`, the growth inhibition is 5% (inactive).
Take `CC1C(c2ccccc2)SC(=N)N1C` (configuration not stated): the growth inhibition was -1% (inactive).
With `CC(/C=C/c1ccc([N+](=O)[O-])o1)=N/N1CC(CN2CCOCC2)OC1=O` (configuration not stated), the growth inhibition was 0% (inactive).
On the same count and under the same terms, as for `C=CC(C)(C)N1C(=O)C(C(C)=O)=C(O)C1Cc1c[nH]c2ccccc12` (configuration not stated), the figure is 1% (inactive); as for `O=C1c2cccc3cccc(c23)C(=O)N1CCNCCN1C(=O)c2cccc3cccc(c23)C1=O`, -4% (inactive); as for `Cc1ccc([N+](=O)[O-])c2c(NCCC[N+](C)(C)[O-])c3ccccc3nc12`, -10% (inactive).
Consider `COC(=O)C(Cc1c[nH]c2ccccc12)N1CN(C)c2ccccc2C1=O` (configuration not stated), for which the growth inhibition was -1% (inactive).
In the case of `O=C(/N=N/C(=O)Oc1ccccc1)Oc1ccccc1`, the growth inhibition was -47% (inactive).
`COc1cc([C@@H]2c3cc4c(cc3[C@@H](NC(=O)NO)[C@H]3COC(=O)[C@H]23)OCO4)cc(OC)c1O`: the growth inhibition is 1% (inactive).
With `CC1(C)CC(=O)C(/C=N/c2nc(-c3ccc(Br)cc3)cs2)=C(O)C1`, the growth inhibition was 11% (inactive).
`CCOC(=O)/C(=C/c1cccc(Cl)c1)N(CC)CC`: the growth inhibition is 2% (inactive).
Same read-out and setting: as for `CC(C)OC(=O)NNc1cccc(Cl)c1`, the figure is 11% (inactive).
With `CCC(=O)C1=C(O)c2cc(OC)ccc2CC1C(=O)OC` (configuration not stated), the growth inhibition is -4% (inactive).
For `O=S(=O)(NC1CCCC(c2ccccc2)C1)c1ccccc1` (configuration not stated), the growth inhibition was -2% (inactive).
Consider `COc1ccc2nc3cccc([N+](=O)[O-])c3c(NCCCCCC(=O)O)c2c1`, for which the growth inhibition was 96% (active).
As to `CCO/C=C1\SC(=S)N(c2ccc(OCC)cc2)C1=O`, the growth inhibition is -35% (inactive).
On to `COc1cc(OC)c(CSCC(NC(=O)OCC2c3ccccc3-c3ccccc32)C(=O)O)c(OC)c1` (configuration not stated), for which the growth inhibition is 11% (inactive).
Still for that read-out and setting: to `COC(=O)c1ccccc1N=NNc1cccc(SC)c1` belongs 9% (inactive); to `CC1=NN(C(=O)c2ccccc2O)C(=O)/C1=C/c1ccco1`, 2% (inactive).
With `COc1ccccc1NC(=O)c1ccc(Cl)cc1`, the growth inhibition is -5% (inactive).
On to `CC(C)=CCC/C(C)=C/CN1C(=O)C=CC1=O`, for which the growth inhibition was 17% (inactive).
Same read-out and setting: as for `O=C1CSC(c2ccccc2)N1c1ccc(-c2ccc(-n3c(-c4ccccc4)nc4ccccc4c3=O)cc2)cc1` (configuration not stated), the figure is -1% (inactive); as for `N#CC1OB(O)c2ccccc21` (configuration not stated), 0% (inactive).
Turning to `O=C(NCCNCCNC(=O)c1cc(-c2ccccc2)nc2ccccc12)c1cc(-c2ccccc2)nc2ccccc12`, the growth inhibition was -3% (inactive).
Same read-out and setting: as for `Brc1ccc(B2Nc3ccccc3N2)cc1`, the figure is 6% (inactive); as for `CCOP(=O)(OCC)/C(C#N)=C/c1cccc(Oc2ccccc2)c1`, 1% (inactive).
